Assay results as given in the supplement of paper PMC10849652.
The full data set covers some 7,900 targets. This sample favours those with a hit. About 0.6% of all pairs of compound and target were hits.

Experiments:
Experiment in all cases: log2 fold change, soluble protein after heating vs DMSO (PISA); higher = thermal stabilisation; K562 cells, 10 uM, 30 min; active = over 0.2 and 3.5 SD of the protein, either way, in both replicates (recomputed)
[1] = compound: NC(=O)Nc1cc(-c2cccc(F)c2)sc1C(=O)N[C@H]1CCCNC1
Outline: (§1)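 K562 cells (2×10^6 cells/mL) were treated with 10 μM compound for 30 min, and aliquots were heated for 3 min over 48°C-58°C. Pooled aliquots were extracted in PBS with 0.5% NP-40 at 4°C, and the supernatant after 21,000xg for 90 min was measured by TMTpro 16plex LC-MS/MS with channel sums equalised. Reported thermal stability, relative to control samples and from duplicates, is a log2 fold change.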

[2] = compound: NC(=O)c1cnc(N[C@@H]2CCCC[C@@H]2N)nc1Nc1cccc(-n2nccn2)c1
Outline: as §1

[3] = compound: NC1(c2ccc(-c3nc4ccn5c(=O)[nH]nc5c4cc3-c3ccccc3)cc2)CCC1
Outline: as §1

[4] = compound: NCC(=O)Nc1ccc(-n2nc(C(F)(F)F)cc2-c2ccc3c(ccc4ccccc43)c2)cc1
Outline: as §1

entinostat = compound: Nc1ccccc1NC(=O)c1ccc(CNC(=O)OCc2cccnc2)cc1 [entinostat]
Outline: as §1

vorinostat = compound: O=C(CCCCCCC(=O)Nc1ccccc1)NO [vorinostat]
Outline: as §1

citarinostat = compound: O=C(CCCCCCNC(=O)c1cnc(N(c2ccccc2)c2ccccc2Cl)nc1)NO [citarinostat]
Outline: as §1

silmitasertib = compound: O=C(O)c1ccc2c(c1)nc(Nc1cccc(Cl)c1)c1ccncc12 [silmitasertib]
Outline: as §1

[5] = compound: O=C1NC(=O)C(c2cnc3ccccn23)=C1c1cn2c3c(cc(F)cc13)CN(C(=O)N1CCCCC1)CC2
Outline: as §1

[6] = compound: c1cc(OCCN2CCCCC2)cc(-c2n[nH]c3ccc(-c4nnc[nH]4)cc23)c1
Outline: as §1

entospletinib = compound: c1cn2cc(-c3ccc4cn[nH]c4c3)nc(Nc3ccc(N4CCOCC4)cc3)c2n1 [entospletinib]
Outline: as §1

Measured: log2 fold change

BTAF1 (UniProt O14981)
inactive: [1] -0.024 | [2] -0.012 | [3] -0.152 | [4] -0.104 | entinostat 0.012 | vorinostat 0.037 | citarinostat 0.038 | silmitasertib 0.036 | [5] -0.062 | [6] 0.079 | entospletinib -0.005

ANXA5 (UniProt P08758)
inactive: [1] -0.021 | [2] -0.044 | [3] -0.139 | [4] -0.031 | entinostat 0.055 | vorinostat 0.027 | citarinostat 0.115 | silmitasertib 0 | [5] -0.045 | [6] -0.008 | entospletinib 0.016

ACSF3 (UniProt Q4G176)
Chain of UniProt Q4G176 (Q4G176 whole entry, looked up): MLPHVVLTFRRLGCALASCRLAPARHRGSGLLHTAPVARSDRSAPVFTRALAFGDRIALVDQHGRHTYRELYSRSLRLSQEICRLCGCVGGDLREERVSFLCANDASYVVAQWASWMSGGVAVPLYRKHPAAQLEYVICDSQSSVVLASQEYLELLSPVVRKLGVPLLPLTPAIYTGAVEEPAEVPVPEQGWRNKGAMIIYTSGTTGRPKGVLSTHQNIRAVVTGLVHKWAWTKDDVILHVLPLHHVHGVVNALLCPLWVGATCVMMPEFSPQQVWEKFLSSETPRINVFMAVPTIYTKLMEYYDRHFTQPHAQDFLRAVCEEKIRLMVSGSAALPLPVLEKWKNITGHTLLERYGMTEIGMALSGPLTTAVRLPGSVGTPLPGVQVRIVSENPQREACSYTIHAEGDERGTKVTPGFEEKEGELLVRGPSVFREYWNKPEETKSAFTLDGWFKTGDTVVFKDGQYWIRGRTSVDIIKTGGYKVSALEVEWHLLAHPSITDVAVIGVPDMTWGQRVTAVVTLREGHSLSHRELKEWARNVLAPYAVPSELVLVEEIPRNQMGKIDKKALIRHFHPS
inactive: [1] -0.016 | [2] -0.073 | [3] -0.098 | [4] -0.184 | entinostat 0.069 | vorinostat 0.007 | citarinostat 0.197 | silmitasertib 0.109 | [5] 0.035 | [6] -0.107 | entospletinib -0.059

BECN1 (UniProt Q14457)
inactive: [1] 0.045 | [2] 0.083 | [3] -0.006 | [4] -0.016 | entinostat -0.024 | vorinostat -0.073 | citarinostat -0.046 | silmitasertib 0.026 | [5] -0.071 | [6] 0.021 | entospletinib 0.011

BRK1 isoform 2 (UniProt Q8WUW1)
inactive: [1] -0.071 | [2] 0.033 | [3] -0.019 | [4] 0.065 | entinostat 0.079 | vorinostat -0.06 | citarinostat 0.031 | silmitasertib -0.063 | [5] -0.16 | [6] -0.078 | entospletinib 0.047

ATR (UniProt Q13535)
inactive: [1] -0.003 | [2] 0.002 | [3] 0.044 | [4] -0.089 | entinostat 0.017 | vorinostat 0.057 | citarinostat 0.039 | silmitasertib 0.035 | [5] -0.058 | [6] -0.066 | entospletinib -0.021

ALDH9A1 isoform 3 (UniProt P49189)
Chain of UniProt P49189 (P49189 whole entry, looked up): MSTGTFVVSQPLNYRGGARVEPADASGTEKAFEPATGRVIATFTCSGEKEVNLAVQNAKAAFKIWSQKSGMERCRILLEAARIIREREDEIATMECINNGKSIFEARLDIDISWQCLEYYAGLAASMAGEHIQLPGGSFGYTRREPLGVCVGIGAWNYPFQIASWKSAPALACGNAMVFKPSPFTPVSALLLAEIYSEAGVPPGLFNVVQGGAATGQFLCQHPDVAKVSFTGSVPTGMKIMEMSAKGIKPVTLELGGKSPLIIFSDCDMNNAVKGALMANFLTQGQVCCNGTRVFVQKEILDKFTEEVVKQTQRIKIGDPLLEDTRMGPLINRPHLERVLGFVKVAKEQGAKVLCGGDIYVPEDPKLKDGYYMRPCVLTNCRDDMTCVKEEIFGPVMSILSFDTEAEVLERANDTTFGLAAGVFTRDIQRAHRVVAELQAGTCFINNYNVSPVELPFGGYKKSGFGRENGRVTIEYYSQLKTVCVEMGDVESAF
inactive: [1] 0.04 | [2] -0.025 | [3] -0.011 | [4] -0.05 | entinostat 0.003 | vorinostat -0.003 | citarinostat 0.025 | silmitasertib -0.045 | [5] -0.033 | [6] 0.015 | entospletinib -0.017

AARSD1 isoform 3 (UniProt Q9BTE6)
Chain of UniProt Q9BTE6 (Q9BTE6 whole entry, looked up): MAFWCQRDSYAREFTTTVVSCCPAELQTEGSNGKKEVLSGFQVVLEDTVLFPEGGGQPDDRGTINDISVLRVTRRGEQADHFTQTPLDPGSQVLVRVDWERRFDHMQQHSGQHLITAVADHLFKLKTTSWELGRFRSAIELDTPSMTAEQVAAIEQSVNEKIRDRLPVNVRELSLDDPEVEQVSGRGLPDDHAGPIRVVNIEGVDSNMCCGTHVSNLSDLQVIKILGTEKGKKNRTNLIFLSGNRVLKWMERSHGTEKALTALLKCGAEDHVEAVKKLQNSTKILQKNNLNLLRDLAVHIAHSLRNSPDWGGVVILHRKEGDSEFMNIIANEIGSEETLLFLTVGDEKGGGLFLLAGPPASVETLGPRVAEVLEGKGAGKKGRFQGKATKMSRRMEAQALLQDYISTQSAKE
inactive: [1] -0.051 | [2] -0.008 | [4] -0.04 | entinostat 0.054 | vorinostat -0.113 | citarinostat 0.033 | silmitasertib 0.046 | [5] 0.008 | [6] 0.011 | entospletinib -0.066
active: [3] -0.214

ALKBH4 (UniProt Q9NXW9)
Chain of UniProt Q9NXW9 (Q9NXW9 whole entry, looked up): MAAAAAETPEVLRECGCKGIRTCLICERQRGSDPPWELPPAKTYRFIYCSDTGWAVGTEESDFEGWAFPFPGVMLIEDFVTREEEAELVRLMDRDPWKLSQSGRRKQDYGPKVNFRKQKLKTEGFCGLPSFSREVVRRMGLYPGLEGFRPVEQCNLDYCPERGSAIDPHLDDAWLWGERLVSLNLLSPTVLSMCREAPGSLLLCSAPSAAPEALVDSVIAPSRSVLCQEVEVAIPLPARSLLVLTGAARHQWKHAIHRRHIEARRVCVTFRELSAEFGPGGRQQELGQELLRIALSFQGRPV
active: [3] -0.427
inactive: [1] -0.009 | [2] -0.051 | [4] 0.097 | entinostat -0.058 | vorinostat -0.031 | citarinostat 0.079 | silmitasertib 0.165 | [5] 0 | [6] -0.014 | entospletinib -0.029

ARFIP1 (UniProt P53367)
inactive: [1] 0.116 | [2] -0.002 | [3] -0.162 | [4] 0.062 | entinostat 0.079 | vorinostat 0.031 | citarinostat 0.121 | silmitasertib -0.011 | [5] -0.042 | [6] -0.048 | entospletinib -0.109

BRAP (UniProt Q7Z569)
inactive: [1] 0.056 | [2] -0.063 | [3] -0.113 | [4] -0.015 | entinostat 0.003 | vorinostat 0.069 | citarinostat 0.037 | silmitasertib 0.073 | [5] 0.124 | [6] 0.064 | entospletinib 0.002

AFDN isoform 1 (UniProt P55196)
inactive: [1] -0.016 | [2] 0.048 | [3] -0.043 | [4] -0.031 | entinostat 0.047 | vorinostat -0.033 | citarinostat 0.079 | silmitasertib 0.002 | [5] -0.054 | [6] -0.141 | entospletinib -0.028

AGRN (UniProt O00468)
inactive: [1] 0.016 | [2] 0.053 | [3] 0.033 | [4] 0.02 | entinostat 0.035 | vorinostat -0.126 | citarinostat 0.01 | silmitasertib -0.073 | [5] 0.087 | [6] -0.238 | entospletinib 0.018

ATG4B isoform 2 (UniProt Q9Y4P1)
inactive: [1] 0.08 | [2] -0.104 | [3] -0.401 | [4] -0.151 | entinostat 0.154 | vorinostat 0.268 | citarinostat 0.005 | silmitasertib 0.003 | [5] -0.093 | [6] -0.023 | entospletinib 0.11

ACP2 (UniProt P11117)
inactive: [1] -0.014 | [2] 0.002 | [3] -0.124 | [4] 0.018 | entinostat -0.01 | vorinostat -0.003 | citarinostat 0.05 | silmitasertib 0.069 | [5] -0.052 | [6] -0.102 | entospletinib -0.004

ATP5IF1 (UniProt Q9UII2)
inactive: [1] -0.039 | [2] -0.01 | [3] -0.02 | [4] 0.086 | entinostat -0.021 | vorinostat -0.07 | citarinostat -0.124 | silmitasertib -0.044 | [5] -0.092 | [6] 0.092 | entospletinib 0.057

ALDH18A1 (UniProt P54886)
inactive: [1] 0.033 | [2] -0.03 | [3] -0.34 | [4] -0.219 | entinostat 0.249 | vorinostat 0.194 | citarinostat 0.031 | silmitasertib 0.018 | [5] -0.329 | [6] -0.372 | entospletinib -0.246

ACTR1B (UniProt P42025)
active: vorinostat 0.459
inactive: [1] 0.075 | [2] 0.027 | [3] -0.003 | [4] 0.004 | entinostat -0.034 | citarinostat 0.078 | silmitasertib 0.023 | [5] 0.06 | [6] -0.004 | entospletinib 0.01

ARL6IP4 (UniProt Q66PJ3)
inactive: [1] -0.035 | [2] 0.221 | [3] 0.025 | [4] 0.013 | entinostat -0.04 | vorinostat -0.011 | citarinostat 0.04 | silmitasertib -0.017 | [5] -0.007 | [6] -0.017 | entospletinib 0.034

ATL2 (UniProt Q8NHH9)
Chain of UniProt Q8NHH9 (Q8NHH9 whole entry, looked up): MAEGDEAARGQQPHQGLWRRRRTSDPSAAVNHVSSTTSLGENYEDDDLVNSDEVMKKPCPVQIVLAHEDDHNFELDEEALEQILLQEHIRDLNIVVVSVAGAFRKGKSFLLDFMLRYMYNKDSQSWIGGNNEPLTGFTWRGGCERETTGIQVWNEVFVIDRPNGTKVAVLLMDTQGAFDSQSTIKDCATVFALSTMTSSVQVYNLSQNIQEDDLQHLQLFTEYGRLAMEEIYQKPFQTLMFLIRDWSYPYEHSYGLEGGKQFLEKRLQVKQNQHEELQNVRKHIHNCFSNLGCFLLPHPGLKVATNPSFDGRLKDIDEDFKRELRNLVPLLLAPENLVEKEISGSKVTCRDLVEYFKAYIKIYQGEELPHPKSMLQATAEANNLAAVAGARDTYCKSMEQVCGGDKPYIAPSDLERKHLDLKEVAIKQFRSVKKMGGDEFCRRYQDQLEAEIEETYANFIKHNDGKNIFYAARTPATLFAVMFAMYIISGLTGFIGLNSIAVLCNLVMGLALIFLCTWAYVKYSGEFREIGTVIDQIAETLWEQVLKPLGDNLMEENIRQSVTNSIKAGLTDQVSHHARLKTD
inactive: [1] -0.021 | [2] -0.03 | [3] -0.165 | [4] -0.094 | entinostat -0.025 | vorinostat 0.017 | citarinostat -0.023 | silmitasertib -0.004 | [5] -0.025 | [6] -0.058 | entospletinib 0.016

BAD (UniProt Q92934)
Chain of UniProt Q92934 (Q92934 whole entry, looked up): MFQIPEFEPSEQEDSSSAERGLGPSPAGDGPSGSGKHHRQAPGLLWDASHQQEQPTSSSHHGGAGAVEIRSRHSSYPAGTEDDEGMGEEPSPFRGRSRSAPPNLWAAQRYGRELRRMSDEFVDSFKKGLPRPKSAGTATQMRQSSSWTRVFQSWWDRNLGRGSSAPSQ
inactive: [1] -0.243 | [2] 0.033 | [3] 0.101 | [4] -0.018 | entinostat -0.122 | vorinostat 0.011 | citarinostat -0.064 | silmitasertib -0.071 | [5] 0.131 | [6] -0.072 | entospletinib -0.014

ACACB (UniProt O00763)
Chain of UniProt O00763 (O00763 whole entry, looked up): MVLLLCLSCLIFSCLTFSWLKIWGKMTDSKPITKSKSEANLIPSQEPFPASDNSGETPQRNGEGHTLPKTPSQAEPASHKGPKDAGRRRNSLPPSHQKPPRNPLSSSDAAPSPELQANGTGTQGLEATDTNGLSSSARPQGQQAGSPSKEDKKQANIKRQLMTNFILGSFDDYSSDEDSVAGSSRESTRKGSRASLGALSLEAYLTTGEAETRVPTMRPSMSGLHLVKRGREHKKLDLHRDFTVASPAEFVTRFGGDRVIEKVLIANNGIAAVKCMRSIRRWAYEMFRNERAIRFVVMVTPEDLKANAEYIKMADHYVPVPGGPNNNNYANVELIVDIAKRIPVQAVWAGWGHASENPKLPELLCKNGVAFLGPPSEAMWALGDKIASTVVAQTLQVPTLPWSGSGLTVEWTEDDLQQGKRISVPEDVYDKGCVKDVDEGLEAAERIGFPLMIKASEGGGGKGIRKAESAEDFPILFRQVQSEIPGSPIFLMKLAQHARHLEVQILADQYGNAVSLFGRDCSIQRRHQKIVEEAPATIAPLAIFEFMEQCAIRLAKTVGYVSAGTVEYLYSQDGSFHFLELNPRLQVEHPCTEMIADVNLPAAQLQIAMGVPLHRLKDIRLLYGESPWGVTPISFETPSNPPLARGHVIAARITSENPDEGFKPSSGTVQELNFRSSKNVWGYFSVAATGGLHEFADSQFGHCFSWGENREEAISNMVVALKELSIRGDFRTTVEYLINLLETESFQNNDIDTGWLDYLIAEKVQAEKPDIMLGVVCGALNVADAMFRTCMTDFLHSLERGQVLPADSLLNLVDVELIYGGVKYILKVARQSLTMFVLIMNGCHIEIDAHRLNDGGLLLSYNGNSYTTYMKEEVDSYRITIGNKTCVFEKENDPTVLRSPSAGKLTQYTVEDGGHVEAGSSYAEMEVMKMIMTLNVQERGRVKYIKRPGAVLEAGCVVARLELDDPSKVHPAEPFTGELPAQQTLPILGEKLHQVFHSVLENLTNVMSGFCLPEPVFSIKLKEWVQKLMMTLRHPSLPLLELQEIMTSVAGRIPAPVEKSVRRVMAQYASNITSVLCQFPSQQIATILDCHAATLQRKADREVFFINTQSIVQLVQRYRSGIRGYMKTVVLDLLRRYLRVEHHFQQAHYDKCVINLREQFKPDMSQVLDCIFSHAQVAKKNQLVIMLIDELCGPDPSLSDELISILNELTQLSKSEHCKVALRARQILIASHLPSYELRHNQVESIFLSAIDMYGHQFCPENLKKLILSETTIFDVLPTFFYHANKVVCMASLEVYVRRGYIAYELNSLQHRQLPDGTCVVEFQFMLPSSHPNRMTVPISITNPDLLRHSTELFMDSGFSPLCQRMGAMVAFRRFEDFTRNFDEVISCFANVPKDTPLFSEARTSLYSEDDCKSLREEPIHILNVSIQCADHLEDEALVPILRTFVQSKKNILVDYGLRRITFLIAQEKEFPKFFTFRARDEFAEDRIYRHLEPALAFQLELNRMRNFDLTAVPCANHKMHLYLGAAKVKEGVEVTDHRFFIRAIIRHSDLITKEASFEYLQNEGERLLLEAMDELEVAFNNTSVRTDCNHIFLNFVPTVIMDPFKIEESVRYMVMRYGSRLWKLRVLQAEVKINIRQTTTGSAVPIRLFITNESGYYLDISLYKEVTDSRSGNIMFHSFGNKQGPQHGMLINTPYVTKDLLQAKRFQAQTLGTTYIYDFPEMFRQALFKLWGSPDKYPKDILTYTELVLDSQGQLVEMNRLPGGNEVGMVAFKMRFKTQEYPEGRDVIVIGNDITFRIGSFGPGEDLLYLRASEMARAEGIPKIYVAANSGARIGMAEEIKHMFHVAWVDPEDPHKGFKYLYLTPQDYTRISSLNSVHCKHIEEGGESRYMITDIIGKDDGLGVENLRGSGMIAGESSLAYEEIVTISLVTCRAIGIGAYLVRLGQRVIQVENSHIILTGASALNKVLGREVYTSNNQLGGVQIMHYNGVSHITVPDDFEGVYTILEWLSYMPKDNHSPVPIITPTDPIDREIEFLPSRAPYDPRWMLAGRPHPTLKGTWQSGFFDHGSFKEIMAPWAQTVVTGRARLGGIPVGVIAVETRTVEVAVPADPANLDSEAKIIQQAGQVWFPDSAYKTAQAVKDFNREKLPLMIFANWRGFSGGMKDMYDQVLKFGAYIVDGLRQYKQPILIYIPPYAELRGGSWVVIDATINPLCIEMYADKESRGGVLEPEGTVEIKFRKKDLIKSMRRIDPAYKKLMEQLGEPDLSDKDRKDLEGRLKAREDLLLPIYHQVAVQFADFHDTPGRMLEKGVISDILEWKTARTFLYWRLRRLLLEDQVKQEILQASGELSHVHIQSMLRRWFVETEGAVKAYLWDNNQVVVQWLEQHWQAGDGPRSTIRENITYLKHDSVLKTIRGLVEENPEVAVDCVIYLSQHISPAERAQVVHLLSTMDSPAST
inactive: [1] -0.02 | [2] -0.043 | [3] -0.047 | [4] 0.084 | entinostat 0.076 | vorinostat 0.082 | citarinostat 0.131 | silmitasertib 0.119 | [5] 0.222 | [6] -0.01 | entospletinib -0.077

AP2S1 (UniProt P53680)
inactive: [2] 0.102 | [3] -0.009 | [4] -0.039 | entinostat -0.066 | vorinostat 0.108 | citarinostat -0.077 | silmitasertib 0.011 | [6] -0.217 | entospletinib 0.028
active: [1] -0.386 | [5] -0.314

ACOX3 (UniProt O15254)
inactive: [1] -0.084 | [2] 0.004 | [3] -0.09 | [4] 0.16 | entinostat 0.071 | citarinostat 0.287 | silmitasertib -0.302 | [5] -0.022 | [6] -0.016 | entospletinib 0.056

ATP6V1F isoform 2 (UniProt Q16864)
inactive: [1] 0.175 | [2] 0.221 | [3] -0.078 | [4] 0.143 | entinostat 0.087 | vorinostat -0.092 | citarinostat 0.026 | silmitasertib -0.042 | [5] -0.073 | [6] 0.026 | entospletinib 0.027

ANKZF1 (UniProt Q9H8Y5)
inactive: [1] -0.008 | [2] 0.026 | [3] 0.072 | [4] -0.001 | entinostat 0.03 | vorinostat 0.054 | citarinostat -0.006 | silmitasertib -0.051 | [5] 0.215 | [6] -0.065 | entospletinib 0.006

BRD3 (UniProt Q15059)
inactive: [1] 0.008 | [2] -0.026 | [3] 0.017 | [4] 0.119 | entinostat -0.123 | silmitasertib 0.061 | [6] -0.002 | entospletinib 0.033
active: vorinostat -0.663 | citarinostat -0.567

AP4S1 (UniProt Q9Y587)
inactive: [1] -0.014 | [2] 0.039 | [3] -0.11 | [4] 0.019 | entinostat 0.062 | citarinostat 0.054 | silmitasertib -0.005 | [5] -0.092 | [6] 0.015 | entospletinib 0.039
